Laboratory results from article PMC11995724, “Antibiotic target discovery by integrated phenotypic and activity-based profiling of electrophilic fragments” (Cell chemical biology, 2025).
Among all 3,200 compounds or so, about 75 (2%) showed an effect of 50% or more. The full list was thinned out, with strong results kept by preference.

Tested on: T1, S. aureus MSSA476
T1 construct: MSSA476
Parameters: species or system S. aureus MSSA476 (TSB) or V. cholerae SAD30 (LB); 384-well bacterial growth screen at 25 uM, OD600 relative to DMSO control
Conditions: relative growth, OD600, TSB; 25 µM; inhibitor

Compared with `N#CC(=Cc1ccc2c(c1)OCO2)C(=O)NCc1ccccc1` [8-A09, 3-(1,3-dioxaindan-5-yl)-N-benzyl-2-cyanoprop-2-enamide], `O=C(CCl)c1ccc(NC(=O)c2ccccc2)cc1` [10-B06, N-[4-(2-chloroacetyl)phenyl]benzamide] is lower in “% of control remaining” value: 113.527% for the first, 0% for the second.

Going from `CC(C)n1ccnc1C(=O)CCl` [10-H10, 2-chloro-1-[1-(propan-2-yl)-1H-imidazol-2-yl]ethan-1-one] to `Cn1ccnc1C(=O)CCl` [10-C15, 2-chloro-1-(1-methyl-1H-imidazol-2-yl)ethan-1-one], the “% of control remaining” value rises from 2.1875% to 93.75%.

Going from `COC(=O)c1c(C(=O)CCl)c(C)n(C(C)C)c1C` [10-K21, methyl 4-(2-chloroacetyl)-2,5-dimethyl-1-(propan-2-yl)-1H-pyrrole-3-carboxylate] to `CC(C)CC(=O)Nc1ccc(C(=O)CCl)cc1` [10-N06, N-[4-(2-chloroacetyl)phenyl]-3-methylbutanamide], the “% of control remaining” value falls from 119.375% to 1.25%.

Going from `C=CCNC(=O)C(C#N)=Cc1sccc1C` [9-P07, 2-cyano-3-(3-methylthiophen-2-yl)-N-(prop-2-en-1-yl)prop-2-enamide] to `CC(=O)Nc1ccc(C(=O)CCl)cc1` [10-O12, N-[4-(2-chloroacetyl)phenyl]acetamide], the “% of control remaining” value falls from 115.955% to 6.875%.

First: CC(Cl)C(=O)Nc1ccc(Cl)cc1Cl (stereo not shown) [4-L17, 2-chloro-N-(2,4-dichlorophenyl)propanamide]
Second: CCCC(=O)Nc1ccc(C(=O)C(C)Cl)cc1 (stereo not shown) [10-O06, N-[4-(2-chloropropanoyl)phenyl]butanamide]
The “% of control remaining” value of the first is lower: 92.9967% for the first, 121.875% for the second.

Compared with `CC(Cl)C(=O)N1CCCN(C(=O)c2cc(Cl)cn2C)CC1` (stereo not shown) [7-N07, 2-chloro-1-[4-(4-chloro-1-methyl-1H-pyrrole-2-carbonyl)-1,4-diazepan-1-yl]propan-1-one], `CC(=O)c1ccc(NC(=O)CCl)cc1` [4-G07, N-(4-acetylphenyl)-2-chloroacetamide] is higher in “% of control remaining” value: 91.6797% for the first, 93.7589% for the second.

Compared with `CS(=O)(=O)NCCc1ccc(C(=O)CCl)cc1` [10-D06, N-{2-[4-(2-chloroacetyl)phenyl]ethyl}methanesulfonamide], `CS(=O)(=O)Nc1ccc(C(=O)CCl)cc1` [10-D19, N-[4-(2-chloroacetyl)phenyl]methanesulfonamide] is lower in “% of control remaining” value: 79.375% for the first, 28.125% for the second.

Compared with `NC(=O)c1ccc(NC(=O)CCl)cc1` [4-P04, 4-(2-chloroacetamido)benzamide], `NC(=O)Nc1ccc(C(=O)CCl)cc1` [10-J07, [4-(2-chloroacetyl)phenyl]urea] is lower in “% of control remaining” value: 95.2835% for the first, 55.625% for the second.

Compared with `CS(=O)(=O)c1ccc(C(=O)CCl)cc1` [10-I13, 2-chloro-1-(4-methanesulfonylphenyl)ethan-1-one], `COc1ccccc1NC(=O)c1ccc(NC(=O)CCl)cc1` [4-O17, 4-(2-chloroacetamido)-N-(2-methoxyphenyl)benzamide] is higher in “% of control remaining” value: 83.125% for the first, 92.2344% for the second.

For `O=C(CCl)Nc1cccc(NC(=O)c2ccccc2)c1` [6-A03, N-[3-(2-chloroacetamido)phenyl]benzamide], the “% of control remaining” value was 76.1463%.
